Results taken from paper PMC7862700, “An all-to-all approach to the identification of sequence-specific readers for epigenetic DNA modifications on cytosine”.

Experiments:
Test in all cases: DAPPL (digital affinity profiling via proximity ligation, sequencing); 10 mM Tris-HCl pH 7.5, 50 mM NaCl, 1 mM DTT, 4% glycerol, room temperature, 30 min; GST-TFs on glutathione beads, 16-mer random dsDNA library, 0.1% formaldehyde crosslink after washing; high values mean tight binding
Settings in all cases: protein: recombinant; tags: N-terminal GST; dsDNA, one strand shown
[1] = molecular target: T1, ELK1 (Homo sapiens, UniProt P19419 1-428)
T1 sequence: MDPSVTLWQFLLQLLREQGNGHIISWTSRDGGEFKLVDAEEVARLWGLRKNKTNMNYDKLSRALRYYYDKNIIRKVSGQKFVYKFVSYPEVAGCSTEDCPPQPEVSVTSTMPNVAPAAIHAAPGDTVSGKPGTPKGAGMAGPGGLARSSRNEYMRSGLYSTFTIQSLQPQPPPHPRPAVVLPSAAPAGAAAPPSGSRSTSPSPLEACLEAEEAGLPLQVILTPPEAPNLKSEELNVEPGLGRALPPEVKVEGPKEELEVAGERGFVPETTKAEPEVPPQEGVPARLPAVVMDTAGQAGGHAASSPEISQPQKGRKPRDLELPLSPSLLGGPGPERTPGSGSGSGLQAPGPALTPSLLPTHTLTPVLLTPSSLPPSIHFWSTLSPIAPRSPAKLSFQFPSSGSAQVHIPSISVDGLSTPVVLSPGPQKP
In short: (§1)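 Pools were built from human transcription factors expressed in yeast as GST fusions, captured on glutathione beads and DNA-barcoded, along with a tag-only sample. Incubation with 200 nmole of a 16-mer random double-stranded DNA library lasted 30 min at room temperature in Tris/NaCl/DTT/glycerol buffer, and was followed by washing, 0.1% formaldehyde crosslinking, proximity ligation, PCR amplification and Illumina NextSeq500 sequencing. Binding signal is the quotient of each hexamer's read frequency for a factor and its frequency for the tag-only sample.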

[2] = molecular target: T2, GABPA (Homo sapiens, UniProt Q06546 1-454)
T2 sequence: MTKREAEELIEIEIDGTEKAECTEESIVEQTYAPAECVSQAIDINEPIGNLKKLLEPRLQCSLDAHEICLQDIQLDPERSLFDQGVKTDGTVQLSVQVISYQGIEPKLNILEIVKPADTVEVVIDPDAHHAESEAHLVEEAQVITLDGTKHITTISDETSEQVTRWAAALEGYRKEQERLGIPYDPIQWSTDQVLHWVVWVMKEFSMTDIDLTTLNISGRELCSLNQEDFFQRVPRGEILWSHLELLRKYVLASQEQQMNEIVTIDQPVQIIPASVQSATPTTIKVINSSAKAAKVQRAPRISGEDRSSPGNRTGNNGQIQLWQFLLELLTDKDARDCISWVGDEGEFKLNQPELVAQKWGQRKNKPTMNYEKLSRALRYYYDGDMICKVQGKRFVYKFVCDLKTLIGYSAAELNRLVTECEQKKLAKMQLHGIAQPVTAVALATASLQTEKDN
In short: as §1

[3] = molecular target: T3, ERG (Homo sapiens, UniProt P11308 1-479)
T3 sequence: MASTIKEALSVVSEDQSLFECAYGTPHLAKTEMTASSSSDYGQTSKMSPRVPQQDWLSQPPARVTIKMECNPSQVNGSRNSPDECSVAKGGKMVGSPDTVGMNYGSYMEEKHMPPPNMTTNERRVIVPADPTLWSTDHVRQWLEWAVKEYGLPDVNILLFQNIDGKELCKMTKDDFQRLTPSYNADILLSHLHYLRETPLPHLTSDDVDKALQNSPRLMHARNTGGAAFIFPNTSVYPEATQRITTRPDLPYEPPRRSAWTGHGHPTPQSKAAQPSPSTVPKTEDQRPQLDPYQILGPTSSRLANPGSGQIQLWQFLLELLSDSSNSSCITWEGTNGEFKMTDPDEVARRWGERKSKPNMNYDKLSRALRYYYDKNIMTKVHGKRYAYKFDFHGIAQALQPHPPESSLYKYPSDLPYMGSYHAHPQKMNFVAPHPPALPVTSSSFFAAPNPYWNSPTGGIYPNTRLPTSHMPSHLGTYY
In short: as §1

[4] = molecular target: ELF1 (Homo sapiens, UniProt P32519 1-619)
Sequence of ELF1 (P32519 whole entry): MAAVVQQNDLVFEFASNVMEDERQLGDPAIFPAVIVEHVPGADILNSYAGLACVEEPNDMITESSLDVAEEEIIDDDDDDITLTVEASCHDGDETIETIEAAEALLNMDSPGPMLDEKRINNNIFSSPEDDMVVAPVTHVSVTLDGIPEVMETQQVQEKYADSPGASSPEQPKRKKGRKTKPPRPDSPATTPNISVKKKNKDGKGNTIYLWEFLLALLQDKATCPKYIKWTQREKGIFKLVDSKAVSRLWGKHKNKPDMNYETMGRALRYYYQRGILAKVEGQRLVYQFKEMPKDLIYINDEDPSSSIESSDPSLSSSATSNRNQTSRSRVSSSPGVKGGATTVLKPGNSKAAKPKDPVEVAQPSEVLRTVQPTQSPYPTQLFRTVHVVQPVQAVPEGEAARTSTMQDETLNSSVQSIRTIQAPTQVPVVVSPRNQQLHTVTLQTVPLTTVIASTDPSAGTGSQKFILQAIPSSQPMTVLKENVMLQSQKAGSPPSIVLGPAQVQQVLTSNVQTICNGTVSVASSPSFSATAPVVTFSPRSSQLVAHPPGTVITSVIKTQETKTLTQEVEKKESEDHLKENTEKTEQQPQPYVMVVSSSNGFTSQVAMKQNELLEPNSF
In short: as §1

[5] = molecular target: T4, ELK3 (Homo sapiens, UniProt P41970 1-407)
T4 sequence: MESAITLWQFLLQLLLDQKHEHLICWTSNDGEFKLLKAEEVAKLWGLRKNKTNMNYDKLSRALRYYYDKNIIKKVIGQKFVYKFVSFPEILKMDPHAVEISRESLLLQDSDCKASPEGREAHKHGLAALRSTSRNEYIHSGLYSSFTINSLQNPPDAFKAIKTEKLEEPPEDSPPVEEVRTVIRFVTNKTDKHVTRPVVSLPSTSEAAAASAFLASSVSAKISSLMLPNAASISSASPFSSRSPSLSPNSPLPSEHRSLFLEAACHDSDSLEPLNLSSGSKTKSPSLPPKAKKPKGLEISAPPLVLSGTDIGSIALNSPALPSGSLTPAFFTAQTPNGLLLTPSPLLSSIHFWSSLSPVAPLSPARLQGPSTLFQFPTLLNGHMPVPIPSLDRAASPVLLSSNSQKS
In short: as §1

[6] = molecular target: ELF4 (Homo sapiens, UniProt Q99607 1-663)
Sequence of ELF4 (Q99607 whole entry): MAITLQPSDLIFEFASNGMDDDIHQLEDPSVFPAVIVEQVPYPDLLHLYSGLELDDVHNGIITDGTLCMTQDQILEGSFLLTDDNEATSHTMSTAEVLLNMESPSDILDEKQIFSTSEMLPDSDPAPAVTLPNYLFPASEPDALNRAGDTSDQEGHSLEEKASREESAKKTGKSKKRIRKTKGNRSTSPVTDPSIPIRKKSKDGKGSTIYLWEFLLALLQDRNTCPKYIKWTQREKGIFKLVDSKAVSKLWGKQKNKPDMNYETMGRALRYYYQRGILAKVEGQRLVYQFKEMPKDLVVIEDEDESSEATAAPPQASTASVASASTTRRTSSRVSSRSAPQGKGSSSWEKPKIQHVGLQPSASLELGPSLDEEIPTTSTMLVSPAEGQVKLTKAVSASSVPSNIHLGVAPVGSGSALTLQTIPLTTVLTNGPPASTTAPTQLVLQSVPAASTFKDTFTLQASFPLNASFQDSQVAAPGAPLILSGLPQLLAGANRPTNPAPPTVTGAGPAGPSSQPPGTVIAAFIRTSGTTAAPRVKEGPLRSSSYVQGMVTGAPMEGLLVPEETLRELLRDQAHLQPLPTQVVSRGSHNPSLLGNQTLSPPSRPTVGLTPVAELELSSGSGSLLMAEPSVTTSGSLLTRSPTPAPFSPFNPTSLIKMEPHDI
In short: as §1

[7] = molecular target: T5, ELK4 (Homo sapiens, UniProt P28324-2 1-405)
T5 sequence: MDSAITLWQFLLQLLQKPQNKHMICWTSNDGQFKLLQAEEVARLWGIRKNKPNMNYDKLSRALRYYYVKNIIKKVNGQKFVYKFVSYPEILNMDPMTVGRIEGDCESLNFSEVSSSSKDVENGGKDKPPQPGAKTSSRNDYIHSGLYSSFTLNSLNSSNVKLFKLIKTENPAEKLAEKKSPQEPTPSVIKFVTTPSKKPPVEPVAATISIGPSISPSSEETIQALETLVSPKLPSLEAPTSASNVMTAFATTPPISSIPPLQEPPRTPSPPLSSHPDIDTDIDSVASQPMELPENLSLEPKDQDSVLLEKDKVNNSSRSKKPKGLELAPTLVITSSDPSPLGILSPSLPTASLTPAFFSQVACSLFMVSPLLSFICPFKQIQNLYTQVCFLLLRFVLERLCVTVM
In short: as §1

[8] = molecular target: T6, ELF3 (Homo sapiens, UniProt P78545 1-371)
T6 sequence: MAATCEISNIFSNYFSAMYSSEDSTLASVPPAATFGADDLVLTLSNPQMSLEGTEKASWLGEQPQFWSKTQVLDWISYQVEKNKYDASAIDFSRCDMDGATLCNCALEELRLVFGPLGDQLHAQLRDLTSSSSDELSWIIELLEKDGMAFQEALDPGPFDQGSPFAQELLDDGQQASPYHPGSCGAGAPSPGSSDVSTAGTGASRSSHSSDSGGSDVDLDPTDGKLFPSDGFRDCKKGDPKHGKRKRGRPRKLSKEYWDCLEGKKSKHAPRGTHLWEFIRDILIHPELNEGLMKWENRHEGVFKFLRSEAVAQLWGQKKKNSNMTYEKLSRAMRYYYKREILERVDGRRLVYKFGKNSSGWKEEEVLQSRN
In short: as §1

[9] = molecular target: ETV1 (Homo sapiens, UniProt P50549 1-477)
Sequence of ETV1 (P50549 whole entry): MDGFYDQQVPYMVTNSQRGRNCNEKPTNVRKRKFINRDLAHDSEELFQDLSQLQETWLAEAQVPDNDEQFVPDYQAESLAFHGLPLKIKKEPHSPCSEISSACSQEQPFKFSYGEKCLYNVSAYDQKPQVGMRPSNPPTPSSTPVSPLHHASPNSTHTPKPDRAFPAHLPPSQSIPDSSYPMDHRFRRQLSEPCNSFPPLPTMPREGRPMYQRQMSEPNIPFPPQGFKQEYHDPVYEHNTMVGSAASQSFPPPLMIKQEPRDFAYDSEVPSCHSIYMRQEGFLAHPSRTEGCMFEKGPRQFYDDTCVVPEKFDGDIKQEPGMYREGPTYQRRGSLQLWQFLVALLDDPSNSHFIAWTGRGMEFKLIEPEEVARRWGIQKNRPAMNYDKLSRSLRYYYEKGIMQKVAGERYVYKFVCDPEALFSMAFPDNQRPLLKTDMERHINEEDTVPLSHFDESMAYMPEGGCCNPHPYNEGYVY
In short: as §1

[10] = molecular target: T7, ERF (Homo sapiens, UniProt P50548 1-548)
T7 sequence: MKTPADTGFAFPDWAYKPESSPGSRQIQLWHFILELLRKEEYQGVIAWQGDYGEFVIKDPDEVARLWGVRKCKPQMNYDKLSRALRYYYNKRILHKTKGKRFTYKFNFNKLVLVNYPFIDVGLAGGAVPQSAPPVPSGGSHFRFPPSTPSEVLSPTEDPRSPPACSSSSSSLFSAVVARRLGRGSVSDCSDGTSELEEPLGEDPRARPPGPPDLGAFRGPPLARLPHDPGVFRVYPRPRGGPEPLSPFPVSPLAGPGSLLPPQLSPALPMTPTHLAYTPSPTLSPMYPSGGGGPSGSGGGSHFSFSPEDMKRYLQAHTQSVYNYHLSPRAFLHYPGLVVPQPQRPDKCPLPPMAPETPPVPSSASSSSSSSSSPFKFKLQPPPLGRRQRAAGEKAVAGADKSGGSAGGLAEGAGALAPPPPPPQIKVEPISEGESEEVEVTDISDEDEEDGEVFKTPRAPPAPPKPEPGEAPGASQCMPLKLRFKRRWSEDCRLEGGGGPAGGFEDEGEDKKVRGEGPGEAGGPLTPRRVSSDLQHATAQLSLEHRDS
In short: as §1

[11] = molecular target: T8, ETS2 (Homo sapiens, UniProt P15036 1-469)
T8 sequence: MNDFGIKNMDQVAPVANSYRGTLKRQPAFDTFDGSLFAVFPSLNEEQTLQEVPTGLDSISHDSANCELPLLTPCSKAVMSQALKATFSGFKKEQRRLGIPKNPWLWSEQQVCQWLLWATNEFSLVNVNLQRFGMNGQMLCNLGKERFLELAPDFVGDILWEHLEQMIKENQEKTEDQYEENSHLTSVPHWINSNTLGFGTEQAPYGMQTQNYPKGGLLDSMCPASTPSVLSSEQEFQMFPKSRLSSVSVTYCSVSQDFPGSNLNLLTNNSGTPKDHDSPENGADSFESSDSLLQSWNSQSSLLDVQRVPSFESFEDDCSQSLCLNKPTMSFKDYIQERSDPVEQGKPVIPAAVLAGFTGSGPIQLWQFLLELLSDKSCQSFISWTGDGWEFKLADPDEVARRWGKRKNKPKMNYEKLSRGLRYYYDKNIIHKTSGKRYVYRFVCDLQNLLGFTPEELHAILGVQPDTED
In short: as §1

[12] = molecular target: SPI1 (Homo sapiens, UniProt P17947 1-270)
In short: as §1

[13] = molecular target: T9, ETV2 (Homo sapiens, UniProt O00321 1-342)
T9 sequence: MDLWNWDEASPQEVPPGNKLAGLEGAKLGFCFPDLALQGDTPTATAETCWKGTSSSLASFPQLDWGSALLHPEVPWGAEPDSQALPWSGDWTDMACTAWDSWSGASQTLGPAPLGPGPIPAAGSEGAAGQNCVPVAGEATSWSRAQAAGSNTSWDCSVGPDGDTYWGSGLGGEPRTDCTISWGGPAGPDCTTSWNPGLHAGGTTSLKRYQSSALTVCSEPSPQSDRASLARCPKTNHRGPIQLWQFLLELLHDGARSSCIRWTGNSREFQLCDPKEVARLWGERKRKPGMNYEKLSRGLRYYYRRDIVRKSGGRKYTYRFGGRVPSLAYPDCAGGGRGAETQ
In short: as §1

[14] = molecular target: T10, SPDEF (Homo sapiens, UniProt O95238 1-335)
T10 sequence: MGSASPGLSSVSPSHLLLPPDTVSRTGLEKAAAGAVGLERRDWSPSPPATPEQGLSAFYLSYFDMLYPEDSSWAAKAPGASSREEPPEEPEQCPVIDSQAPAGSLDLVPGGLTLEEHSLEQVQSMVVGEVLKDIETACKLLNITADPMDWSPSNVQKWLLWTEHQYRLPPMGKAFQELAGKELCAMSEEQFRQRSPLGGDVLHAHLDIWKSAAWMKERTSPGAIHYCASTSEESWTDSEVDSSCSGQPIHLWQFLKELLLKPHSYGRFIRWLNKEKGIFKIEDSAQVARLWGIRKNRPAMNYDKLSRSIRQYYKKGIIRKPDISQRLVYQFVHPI
In short: as §1

[15] = molecular target: T11, ETV7 (Homo sapiens, UniProt Q9Y603 1-341)
T11 sequence: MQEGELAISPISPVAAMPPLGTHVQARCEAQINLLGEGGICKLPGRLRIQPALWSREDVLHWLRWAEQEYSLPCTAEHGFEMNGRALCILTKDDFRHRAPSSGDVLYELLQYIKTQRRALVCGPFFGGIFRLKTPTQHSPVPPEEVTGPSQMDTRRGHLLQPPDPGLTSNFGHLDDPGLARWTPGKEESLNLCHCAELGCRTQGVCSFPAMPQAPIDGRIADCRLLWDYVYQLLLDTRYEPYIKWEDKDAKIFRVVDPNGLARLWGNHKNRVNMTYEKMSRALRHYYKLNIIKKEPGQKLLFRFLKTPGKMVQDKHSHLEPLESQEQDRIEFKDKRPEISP
In short: as §1

[16] = molecular target: T12, ETV3 (Homo sapiens, UniProt P41162-2 1-143)
T12 sequence: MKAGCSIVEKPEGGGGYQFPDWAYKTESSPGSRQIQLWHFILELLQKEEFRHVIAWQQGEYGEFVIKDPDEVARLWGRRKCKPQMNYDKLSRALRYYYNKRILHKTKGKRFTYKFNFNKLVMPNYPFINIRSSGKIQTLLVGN
In short: as §1

| Sequence | binding signal [1] | binding signal [2] | binding signal [3] | binding signal [4] | binding signal [5] | binding signal [6] | binding signal [7] | binding signal [8] | binding signal [9] | binding signal [10] | binding signal [11] | binding signal [12] | binding signal [13] | binding signal [14] | binding signal [15] | binding signal [16] |
| --- | --- | --- | --- | --- | --- | --- | --- | --- | --- | --- | --- | --- | --- | --- | --- | --- |
| CAATGA | 1.04 fold enrichment (6-mer frequency, TF over GST control) | 1.05 fold enrichment (6-mer frequency, TF over GST control) | 1.03 fold enrichment (6-mer frequency, TF over GST control) | 1.06 fold enrichment (6-mer frequency, TF over GST control) | 1.04 fold enrichment (6-mer frequency, TF over GST control) | 1.01 fold enrichment (6-mer frequency, TF over GST control) | 1.12 fold enrichment (6-mer frequency, TF over GST control) | 1.15 fold enrichment (6-mer frequency, TF over GST control) | 1.01 fold enrichment (6-mer frequency, TF over GST control) | 1.06 fold enrichment (6-mer frequency, TF over GST control) | 1.03 fold enrichment (6-mer frequency, TF over GST control) | – | – | – | – | – |
| ATAGAC | – | 1.04 fold enrichment (6-mer frequency, TF over GST control) | – | 1.03 fold enrichment (6-mer frequency, TF over GST control) | – | 1.01 fold enrichment (6-mer frequency, TF over GST control) | 1.02 fold enrichment (6-mer frequency, TF over GST control) | – | – | – | – | 1.02 fold enrichment (6-mer frequency, TF over GST control) | 1.08 fold enrichment (6-mer frequency, TF over GST control) | 1.01 fold enrichment (6-mer frequency, TF over GST control) | 1.1 fold enrichment (6-mer frequency, TF over GST control) | 1.02 fold enrichment (6-mer frequency, TF over GST control) |
